Source: PubChem
Most compounds without a hit are left out; they make up all but 10% or so of the library.
BAZ2B block – inhibitors of human BAZ2B bromodomain; AlphaScreen BAZ2B-H3K14Ac peptide displacement; Q9UIF8; Potency, µM (series often up to 114 µM), hits mostly inhibitors; 360,000 tested, 4.4% active; note: nearly all actives have a fitted effect of over 60% in size
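BAZ2B 50 nM plus b-H3(5-23)K14Ac 50 nM, PBS pH 7.4/0.01% Tween-20, 30 min RT; compound added (max 110 uM), 30 min RT; streptavidin donor/Ni-chelate acceptor beads 10 ug/mL final, 20 min dark; AlphaScreen read.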
HP1b binding inh – blocks HP1-beta chromodomain binding to methylated histone tails; P83916; AlphaScreen HP1-beta / biotin-H3K9me3 peptide binding; Potency, µM (series often up to 114 µM), most hits filed as inhibitors; 390,000 tested, 0.56% active; note: nearly all actives have a fitted effect of over 70% in size
Target sequence (P83916 whole entry, looked up): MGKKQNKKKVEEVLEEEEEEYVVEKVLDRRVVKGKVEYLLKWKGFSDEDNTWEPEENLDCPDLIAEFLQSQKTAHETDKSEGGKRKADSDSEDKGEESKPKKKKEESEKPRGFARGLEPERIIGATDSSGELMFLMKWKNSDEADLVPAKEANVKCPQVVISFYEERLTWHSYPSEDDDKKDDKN
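HP1-beta protein (50 nM final) preincubated 30 min at room temperature with biotinylated H3(1-18)K9me3 peptide (50 nM) in PBS pH 7.4, 0.01% Tween-20, then compound added for 30 min. AlphaScreen streptavidin donor/nickel chelate acceptor beads (10 ug/mL final), 30 min dark, luminescence read.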
G9a inh – G9a (human) methyltransferase inhibition. Q96KQ7. G9a H3K9 monomethylation, AlphaScreen, 2 h. Potency, µM (doses to about 102 µM), hits mostly inhibitors. 350,000 tested, 8.8% active; note: nearly all actives have a fitted effect of over 75% in size
Target sequence (Q96KQ7 913-1193 limits assumed): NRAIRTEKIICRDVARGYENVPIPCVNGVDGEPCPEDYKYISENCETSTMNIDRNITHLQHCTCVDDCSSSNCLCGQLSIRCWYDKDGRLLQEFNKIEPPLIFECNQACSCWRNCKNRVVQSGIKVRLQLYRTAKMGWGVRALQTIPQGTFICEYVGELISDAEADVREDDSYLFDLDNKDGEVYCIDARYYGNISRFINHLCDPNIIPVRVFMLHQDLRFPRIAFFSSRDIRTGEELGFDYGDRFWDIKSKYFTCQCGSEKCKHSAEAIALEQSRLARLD
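G9a (20 nM) preincubated 15 min RT with compounds, then 500 nM biotinylated H3K9 peptide and 20 uM SAM added; 2 h RT reaction. Monomethyl-H3K9 product detected by AlphaScreen with anti-H3K9me1 antibody, streptavidin donor and anti-rabbit IgG acceptor beads.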
GLS inhibitor – glutaminase GLS (human) inhibition; O94925; GLS enzymatic activity, qHTS titration; Potency, µM (titrated, usually from 45.5 µM), usual class: inhibitors; 410,000 tested, 0.21% active; AID 624170
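Compounds were pin-transferred onto hKGA, after which L-glutamine (1 mM solution) and a detection mix of glutamate oxidase, HRP and Amplex Red were added. Initial and 30 min RT fluorescence reads were collected.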
JMJD2A Tudor inh – inhibitors of human JMJD2A Tudor domain | O75164 | AlphaScreen JMJD2A-Tudor / H3K4me3 peptide binding | Potency, µM (doses to about 114 µM), most hits filed as inhibitors | 390,000 tested, 4.4% active | AID 504339; note: nearly all actives have a fitted effect of over 50% in size
Numbers stand for hits; – = inactive; ? = inconclusive; · = no result given; [ ] = remark or other dose. Calls come from the whole dose curve; as a rule, active = well fitted curve in the direction sought with a large enough effect; inconclusive = small, poorly fitted or top-dose-only effect, or another doubt; inactive = no such curve, though single readings can be large; an effect the other way counts as inactive or inconclusive.

SMILES	BAZ2B block	HP1b binding inh	G9a inh	GLS inhibitor	JMJD2A Tudor inh
Cc1ccc(S(=O)(=O)N[C@H](C(=O)Oc2ccc3c(C(F)(F)F)cc(=O)oc3c2)c2ccccc2)cc1	–	–	3.5µM	–	28µM
O=C(O)CSc1cc(NS(=O)(=O)c2ccc(Br)cc2)c2ccccc2c1O	35.5µM	14.1µM	1.78µM	?	20µM
COc1ccc(C2=C(C)C(=NCCCN3CCN(c4cc(Cl)ccc4C)CC3)NS2(=O)=O)cc1	–	–	–	–	–
CCOc1ccc2cc(C3CC(c4ccco4)=NN3S(=O)(=O)c3ccccc3)c(Cl)nc2c1 (stereo unspecified)	?	–	10µM	–	–
O=C(C[n+]1cc(Br)cc2ccccc21)c1ccc(Cl)cc1	–	–	50µM	–	?
Cc1c(NC(=O)c2cn3ccccc3n2)cccc1-n1cnnn1	–	–	?	–	20µM
CN=C(NC)NCc1ccccc1	·	·	·	–	·
CCOC(=O)N1CCN(C(=O)c2ccc3[nH]c(C)c(C)c3c2)CC1	·	–	·	–	–
O=C(NC1CCN(C(=S)NCCc2ccccc2)CC1)C1CC1	?	–	10µM	–	–
Cc1cc(C)c(Cn2c3ccccc3c3cnn(CC(=O)N4CCCCCC4)c(=O)c32)c(C)c1	–	–	–	–	–
COc1ccccc1C(=O)NCc1ccco1	–	–	·	–	–
O=C(/C=C/c1ccco1)Nc1nc(-c2ccccc2)cs1	?	–	?	–	–
CCn1ccc2c(OCC(=O)Nc3ccc(OC)cc3OC)cccc2c1=O	–	–	–	–	–
c1cn(CCCNC2CCCCCCC2)cn1	·	?	·	–	40µM
N#CC1=C(N)OC2=C(CC/C2=C\c2ccc(F)cc2)C1c1ccc(F)cc1 (stereo unspecified)	–	·	?	·	·
O=C1NN(c2ccc(Br)cc2)C(=O)/C1=C\c1ccc(O)cc1O	?	?	·	–	?
C#CCOCCOCCOCCNc1nc(N2CCN(C(=O)C(Cc3cc4ccccc4[nH]3)n3cc(C(N)Cc4ccc(O)cc4)nn3)CC2)nc(N2CCN(C(=O)C(CCC(=O)O)n3cc(C(N)C(C)CC)nn3)CC2)n1 (stereo unspecified)	32µM	–	–[2.33 µM]	–	45µM
Cc1ccc(-c2nnn3c2nc(NCC(C)c2ccccc2)c2ccccc23)cc1 (stereo unspecified)	–	–	–	–	–
COc1ccc(NC(=O)CCCn2nc(C)c3sc4ccccc4c3c2=O)cc1	–	–	–	–	–
CCCCN1C(=O)/C(=C/C=C2/CC(C)(C)CN2C)SC1=S	8.91µM	?	?	–	?
C/C(=N\Nc1ccccc1)c1c(O)cc(C)oc1=O	–	–	2.5µM	–	–
Cc1ccc(S(=O)(=O)N2CCN(C(=O)CCOc3ccccc3C)CC2)cc1C	–	–	–	–	–
COc1cc(-c2coc3c(C(=O)NCc4ccc(C(F)(F)F)cc4)cccc23)ccc1O	·	·	·	–	·
O=C(O/N=C\c1ccc(N2CCCCC2)c([N+](=O)[O-])c1)c1cccc(C(F)(F)F)c1	?	?	5µM	–	?
CN1C(=O)/C(=C\c2cccc(OCc3ccccc3)c2)SC1=S	?	–	–	–	–
SMILES	BAZ2B block	HP1b binding inh	G9a inh	GLS inhibitor	JMJD2A Tudor inh
Cc1ccc(S(=O)(=O)Nc2cccc3ccc[n+](C)c23)cc1	·	·	·	·	50µM
CCOc1ccc(Nc2nc(Cc3nnc(SCC(=O)O)o3)cs2)cc1	?	–	50.1µM	?	89.1µM
Cc1cccc(-c2noc(-c3ccc(NCc4ccccc4)c([N+](=O)[O-])c3)n2)c1	–	–	–	–	–
CC1CCCN(S(=O)(=O)c2ccc(C(=O)NC(C)c3ccccc3)cc2)C1 (stereo unspecified)	–	–	17.8µM	–	–
C#CCOCCOCCOCCNc1nc(N2CCN(C(=O)[C@H](CCC(=O)O)n3cc(C(N)CC(C)C)nn3)CC2)nc(N2CCN(C(=O)[C@H](CCC(=O)O)n3cc(C(N)[C@H](C)CC)nn3)CC2)n1 (stereo partly specified)	50.1µM	–	–	–	79.4µM
CCCC(=O)N1CCC1(C)C(=O)Nc1ccc2c(c1)OCCO2 (stereo unspecified)	·	·	·	–	·
CC(C)(C)n1nnnc1C(c1cccc(C#N)c1)N1CCN2CCCC2C1 (stereo unspecified)	–	–	–[12.7 µM]	–	–
C=CCNCc1cccn1-c1sc2c(c1C#N)CCCC2	?	?	?	–	3.16µM
CN(C)S(=O)(=O)N(CC(=O)NCCSCc1ccccc1Cl)c1ccccc1	–	–	–	–	–
